Cy5 interf NS3h: enhances or quenches Cy5 fluorescence in NS3h assay. 16,000 compounds, 6% hits. Cy5-dT15 DNA with NS3h, fluorescence interference; actives lie on both sides; signal over control mean, under 1 quenches. fluorescence interference ratio at 100 µM;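 active means compound fluorescence over control fluorescence at most 0.8, a quencher, or at least a set upper limit, an enhancer; inactive means ratio between 0.8 and the set upper limit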
HCV NS3h FP: hepatitis C NS3 helicase inhibition, primary screen | NS3h Cy5-dT15 DNA binding, fluorescence polarization | inhibition, % at 100 µM | 16,000 compounds, 1.6% hits | AID 687043;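 active means inhibition above the average over every tested compound plus 3 SD, cut at about 40% in these data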
The depositor's hits bear a star. Most compounds without a hit are left out; they make up all but 6.8% or so of the library.

SMILES	Cy5 interf NS3h	HCV NS3h FP
O=C(CCCN1C(=O)/C(=C\c2cccs2)SC1=S)Nc1ccccc1O	0.97	8
COc1ccc(C2CC(c3ccc(C)cc3)=NN2C(C)=O)cc1OC (stereo unspecified)	1	3
O=C(Nc1ccc2c(c1)C(=O)OC2)NC1CCCCC1	1.4*	21
COc1cccc(CN2CCN(Cc3ccc(Br)cc3)CC2)c1OC	0.92	-10
CCN(CC)C(=O)CN(c1cc(Cl)ccc1OC)S(=O)(=O)c1ccc(C)c([N+](=O)[O-])c1	1.1	12
Cc1cc([N+](=O)[O-])nn1Cc1ccc(C(=O)O)cc1	1.1	-3
CCOc1cccc(C(=O)Nc2ccc3nn(-c4ccc(F)cc4)nc3c2)c1	1.1	-24
COCCCNC(=O)C(=O)NCCc1ccc(OC)cc1	0.74*	13
CCOc1ccc(S(=O)(=O)N(CC(=O)Nc2ccc(C)cc2C)c2ccc(C)cc2)cc1	0.94	7
Cc1cccc(C)c1NC(=O)CO/N=C(/N)c1nonc1N	0.71*	15
COc1ccc(CC(=O)NCC2CCCO2)cc1OC (stereo unspecified)	1.1	1
COC(=O)c1cccc(-c2ccc(C=C3C(=O)N(C)C(=O)N(C)C3=O)o2)c1	1.1	7
O=C1NN(c2ccccc2)C(=O)/C1=C/c1ccc(-c2ccc(C(=O)O)cc2)o1	0.99	26
CCC(C)c1ccc(OCCOc2ccc(C=C3C(=O)NC(=S)NC3=O)cc2OC)cc1 (stereo unspecified)	0.85	5
CC12c3ccccc3C(c3ccccc31)C1C(=O)NNC(=O)C12 (stereo unspecified)	0.66*	11
CCOC(=O)c1c[nH]c2ccc(OCC)cc2c1=O	1.1	-6
Cc1ccc(C2CC(C(F)(F)F)n3ncc(C(=O)N4CCSCC4)c3N2)cc1 (stereo unspecified)	0.49*	15
O=C(NCc1ccc2c(c1)OCO2)c1ccco1	0.74*	15
CN1C(=O)C(=O)c2cc(Br)ccc21	0.74*	10
O=C(Nc1ccccc1C(=O)N1CCOCC1)c1ccc([N+](=O)[O-])cc1	0.96	0
COc1ccc(CCNS(=O)(=O)c2ccc3ccccc3c2)cc1	1	16
COc1ccc(CNC(=O)CSc2nc3ccccc3s2)cc1	0.98	7
CCCN(CCC)C(=O)CC12CC3CC(C1)CC(CC(=O)N(CCC)CCC)(C3)C2	1.2	11
O=C1NC(=S)S/C1=C/c1ccc(-c2ccc([N+](=O)[O-])cc2Br)o1	0.99	32
O=[N+]([O-])c1ccc(Cl)cc1NCCc1ccccc1	0.79*	18
SMILES	Cy5 interf NS3h	HCV NS3h FP
O=C(O)CCCCCN1C(=O)C(O)=C(C(=O)/C=C/c2ccccc2)C1c1ccccc1 (stereo unspecified)	1	2
COc1ccc(C(NC(=O)C(c2ccccc2)c2ccccc2)NC(=O)C(c2ccccc2)c2ccccc2)cc1	1.1	-6
CC(NC(=O)NC(=O)c1cccc([N+](=O)[O-])c1)C1CC1 (stereo unspecified)	0.64*	10
Cc1ccc(N2NC(=O)/C(=C\c3ccc(Br)cc3)C2=O)cc1	0.91	19
COc1cc(NC(=O)c2cccc([N+](=O)[O-])c2)ccc1NC(=O)c1ccco1	0.73*	-15
O=C(Nc1ccc(F)c([N+](=O)[O-])c1)c1cc2ccccc2o1	1.1	1
COc1cccc(NC(=O)C2CC(=O)N(c3ccc(Cl)cc3)C2)c1 (stereo unspecified)	0.89	7
O=C(CN(c1ccccc1)S(=O)(=O)c1ccccc1[N+](=O)[O-])Nc1cccc(Cl)c1	1	-6
COc1ccc(CC(=O)Nc2ccc(C)c(NC(=O)c3ccccc3)c2)cc1OC	0.97	-26
O=C(CCN1C(=O)c2ccccc2C1=O)Nc1ccc(I)cc1	0.98	6
C=CCOC(=O)C1=C(C)NC(C)=C(C(=O)OCC=C)C1c1ccc(OC)c(OC)c1	0.8*	27
O=C(Oc1cccc(C(=S)N2CCOCC2)c1)c1ccc([N+](=O)[O-])cc1	0.66*	20
O=C(CSc1ccccn1)OCC(=O)c1ccc(Br)cc1	0.64*	4
CC1=NN(c2cccc(C(=O)O)c2)C(=O)/C1=C\c1ccc(-c2cc([N+](=O)[O-])ccc2C)o1	0.97	8
O=C(NCc1ccccc1)c1ccccc1Cl	0.79*	7
O=C(O)c1ccc(NC(=O)c2ccc(Cl)c([N+](=O)[O-])c2)cc1	0.9	10
CC1C(c2ccccc2)NC(c2ccccc2)C(C)C1O (stereo unspecified)	1	-4
O=C(CSC1CC(=O)N(c2cccc(Br)c2)C1=O)Nc1ccc(Cl)cc1 (stereo unspecified)	0.79*	43*
CC(C)CNC(=O)c1ccc(I)cc1	1.1	8
Cc1c(Cl)cccc1NC(=O)/C=C/c1ccccc1Cl	1.2	8
COc1cc(C(=O)NCCC(C)C)c([N+](=O)[O-])cc1OC	0.98	3
O=C(CN(c1cccc([N+](=O)[O-])c1)S(=O)(=O)c1ccccc1)NCc1ccco1	1.1	10
O=c1/c(=C/c2ccc(-c3ccccc3Cl)o2)sc2nc3ccccc3n12	1	7
COC(=O)c1cc(NC(=O)COc2ccc(Cl)cc2C)cc(C(=O)OC)c1	1	6
Cc1cc(C)cc(N2C(=O)NC(=O)/C(=C\c3ccccc3C)C2=O)c1	1.1	-11
SMILES	Cy5 interf NS3h	HCV NS3h FP
O=C1/C(=C/C=C/c2ccccc2)SC(=S)N1c1cccc(C(F)(F)F)c1	0.75*	17
O=C(Oc1ccc(-c2nc3ccccc3[nH]2)cc1)c1ccc(Cl)cc1	0.88	15
COc1ccc(-c2cc(=O)n3[nH]c(-c4ccc(C)cc4)c(C)c3n2)cc1	1.1	2
CC1=C(C(=O)OC(C)C)C(c2ccccc2)N2C(=O)CCSC2=N1 (stereo unspecified)	0.94	10
Cc1ccc(N2C(=O)c3ccc(C(=O)Nc4ccc(O)cc4)cc3C2=O)cc1C	1	-6
O=C(O)c1ccc2c(c1)C(=O)N(c1ccc(-c3nc4cc(N5C(=O)c6ccc(C(=O)O)cc6C5=O)ccc4[nH]3)cc1)C2=O	0.65*	10
O=[N+]([O-])c1ccc(-c2cc(-c3ccc(I)cc3)n[nH]2)cc1	1.2*	4
Brc1ccc2c(c1)c(-c1ccccc1)nc1nnnn12	1.1	15
CC(N=C(NS(=O)(=O)c1ccccc1)c1ccccc1)C(=O)O (stereo unspecified)	1	-15
COc1ccc(-c2nn3c(-c4ccc(OC)c(OC)c4)nnc3s2)cc1OC	1.3*	10
O=C1NC(=S)N(c2ccccc2)C(=O)/C1=C/c1ccc(Br)cc1	0.96	-4
CSc1ccccc1NC(=O)c1nn2c(c1Br)NC(c1cccs1)CC2C(F)(F)F (stereo unspecified)	0.74*	9
O=C(Nc1ccc(Cl)cn1)c1cccc(Cl)c1Cl	1	15
CCOC(=O)c1sc(NC(=O)c2cc3n(n2)C(C(F)(F)F)CC(c2ccc4c(c2)OCO4)N3)c(C(=O)OCC)c1C (stereo unspecified)	1	2
CN(C)c1ccc(/C=C2\C(=O)c3cccc([N+](=O)[O-])c3C2=O)cc1	0.94	49*
COc1ccc(C)cc1NC(=O)Cc1ccccc1[N+](=O)[O-]	1.1	12
